G9a block – blocks human histone lysine methyltransferase G9a. AID 504332. actives 8.8% (n = 350,000). Potency, µM (top dose mostly 102 µM), inactives show at the top dose activity, negative = inhibition, usual class: inhibitors. G9a H3K9 monomethylation, AlphaScreen, 2 h. Q96KQ7; also: % is scaled to controls: 0 for no effect and ±100 for the full control effect; nearly all actives have a fitted effect of over 75% in size
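G9a (20 nM) was preincubated 15 min with compound, then reacted 2 h at room temperature with 500 nM biotin-H3K9 peptide and 20 µM SAM. Monomethyl-H3K9 detected by AlphaScreen using anti-H3K9me1 antibody.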
BAZ2B inh – BAZ2B (human) inhibition; AlphaScreen BAZ2B-H3K14Ac peptide displacement; Q9UIF8; AID 504333; Potency, µM (doses to about 114 µM), for the others: at the top dose activity change, negative = inhibition, actives largely listed as inhibitors; actives 4.4% (n = 360,000); also: % is scaled to controls: 0 for no effect and ±100 for the full control effect; nearly all actives have a fitted effect of over 60% in size
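Multi-concentration screen (max 110 uM) measuring displacement of acetylated histone H3 peptide from BAZ2B by AlphaScreen, using 50 nM protein, 50 nM peptide and 10 ug/mL streptavidin donor plus Ni-chelate acceptor beads.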
HP1b binding inh – blocks HP1-beta chromodomain binding to methylated histone tails. actives 0.56% (n = 390,000). AlphaScreen HP1-beta / biotin-H3K9me3 peptide binding. Potency, µM (top dose mostly 114 µM), for the others: at the highest dose activity change, negative = inhibition, hits mostly inhibitors. P83916. AID 540317; also: nearly all actives have a fitted effect of over 70% in size
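HP1-beta protein (50 nM final) preincubated 30 min at room temperature with biotinylated H3(1-18)K9me3 peptide (50 nM) in PBS pH 7.4, 0.01% Tween-20, then compound added for 30 min. AlphaScreen streptavidin donor/nickel chelate acceptor beads (10 ug/mL final), 30 min dark, luminescence read.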
PLK1 PBD block – blocks phosphopeptide binding to human PLK1 polo-box domain. Plk1 PBD binding of FITC phosphopeptide, fluorescence polarization. Potency, µM, for inactives: max response, negative = inhibition, actives largely listed as inhibitors. actives 2.8% (n = 360,000); also: series mostly up to about 57 µM; % is scaled to controls: 0 for no effect and ±100 for the full control effect; nearly all actives have a fitted effect of over 65% in size
Target sequence (P53350 whole entry, looked up, the tested form may be a part): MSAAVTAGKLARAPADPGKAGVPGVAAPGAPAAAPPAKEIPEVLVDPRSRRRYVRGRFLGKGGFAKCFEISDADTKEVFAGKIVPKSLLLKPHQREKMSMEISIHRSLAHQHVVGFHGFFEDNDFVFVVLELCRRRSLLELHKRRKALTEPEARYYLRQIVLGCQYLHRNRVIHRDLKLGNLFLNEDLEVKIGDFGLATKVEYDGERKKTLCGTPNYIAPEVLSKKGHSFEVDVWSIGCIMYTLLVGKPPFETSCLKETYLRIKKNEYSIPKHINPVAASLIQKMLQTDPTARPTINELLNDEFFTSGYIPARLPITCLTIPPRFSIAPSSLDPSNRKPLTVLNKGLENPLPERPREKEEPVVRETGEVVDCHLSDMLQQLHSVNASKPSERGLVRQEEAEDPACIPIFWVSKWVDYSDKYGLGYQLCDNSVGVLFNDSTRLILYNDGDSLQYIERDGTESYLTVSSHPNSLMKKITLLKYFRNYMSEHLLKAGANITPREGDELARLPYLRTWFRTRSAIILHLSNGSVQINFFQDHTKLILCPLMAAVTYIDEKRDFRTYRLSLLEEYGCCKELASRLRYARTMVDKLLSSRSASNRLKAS
12-LOX inh – ALOX12 (human) lipoxygenase inhibition | actives 1.1% (n = 580,000) | Potency, µM (series often up to 108 µM), inactives show at the top dose activity change, negative = inhibition, most hits filed as inhibitors | purified 12hLO, xylenol orange hydroperoxide absorbance | P18054 | AID 1671190; also: % is scaled to controls: 0 for no effect and ±100 for the full control effect
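Purified human 12hLO (150 nM final) in 25 mM Hepes, 0.01% Triton X-100, pH 7.0 was preincubated 15 min at room temperature with compound. Then 40 uM arachidonic acid was added, 30 min. Hydroperoxide was read by Fe-XO absorbance ratio 573/405 nm.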
JMJD2A Tudor – JMJD2A Tudor domain (human) inhibition. AlphaScreen JMJD2A-Tudor / H3K4me3 peptide binding. Potency, µM (titrated, usually from 114 µM), inactives show at the highest dose activity change, negative = inhibition, most hits filed as inhibitors. actives 4.4% (n = 390,000); also: % is scaled to controls: 0 for no effect and ±100 for the full control effect; nearly all actives have a fitted effect of over 50% in size
* marks the source's active call; other numbers are inactive results; ! = a repeat was not active; [ ] = another dose, or the depositor's remark. Rows were chosen to be rich in hits. Some 9% of all compounds tested hit in one or more screens of this group. Calls follow the shape of the dose curve; as a rule, active = well fitted curve in the direction sought with a large enough effect; inconclusive = small, poorly fitted or top-dose-only effect, or another doubt; inactive = no such curve, though single readings can be large; an effect the other way counts as inactive or inconclusive. Potency is read from the fitted curve at half-maximal effect.

Screening CC(=O)N1Cc2ccccc2OC2(CCN(C(=O)c3ccc(Cl)cc3)CC2)C1 returned 12-LOX inh 4%[6.33 µM].
Screening Nc1n[nH]c(=S)n1/N=C1/C(=O)Nc2ccccc21 returned G9a block 1µM*, BAZ2B inh -25%, HP1b binding inh 16µM*, PLK1 PBD block 27µM*, 12-LOX inh inconclusive and JMJD2A Tudor 2.5µM*.
CN(C)Cc1cc(C[C@@H]2C[C@H](NCc3ccccc3O)C2(C)C)no1 was read as 12-LOX inh 4%[176 µM].
Screening Cc1ccc(N(CCC#N)C(=O)CCl)cc1C returned G9a block 0%, BAZ2B inh 5%, HP1b binding inh 41%, PLK1 PBD block -7%, 12-LOX inh inconclusive and JMJD2A Tudor -8%.
Screening COc1ccc(NC(=O)c2c(NCc3ccc(C)o3)sc3c2CCCCC3)c(OC)c1 returned G9a block 13%[59 µM], BAZ2B inh 18%, HP1b binding inh -17%, 12-LOX inh inconclusive and JMJD2A Tudor 50µM*.
`O=C(/C=C/c1ccc(Br)cc1)NC(=O)c1ccccc1O` gave G9a block inconclusive, BAZ2B inh inconclusive, HP1b binding inh -8%, PLK1 PBD block -29%, 12-LOX inh 10% and JMJD2A Tudor -11%[57.1 µM].
Screening CC1(C)CC(=O)C2=C(C1)OC(N)=C(C#N)C2c1ccc(-c2ccc(Br)cc2)o1 (stereo not given) returned 12-LOX inh 20µM*.
`CC(C)(C)c1nc(C#N)c(NCC(c2ccccc2Cl)N2CCOCC2)o1` (stereo not given) gave 12-LOX inh -5%.
`COc1ccc(S(=O)(=O)N2CCN(C)CC2)cc1C` gave G9a block -6%, BAZ2B inh -5%, HP1b binding inh 49%, PLK1 PBD block -12%, 12-LOX inh inactive and JMJD2A Tudor -1%.
CCN(CC)c1ccc(-n2c(C)c(C(C)=O)c(C(C)=O)c2C)cc1 was read as G9a block inconclusive, HP1b binding inh inconclusive, PLK1 PBD block -1%, 12-LOX inh 2% and JMJD2A Tudor 89µM*.
`O=C(O)C1CCC(=O)N1C1c2ccccc2Oc2ccccc21` (stereo not given) gave G9a block -9%, BAZ2B inh -5%, HP1b binding inh 35%, PLK1 PBD block -4%, 12-LOX inh -19% and JMJD2A Tudor -13%.
For CN(C)C1=NC(=O)/C(=C/c2ccc(-c3ccc(S(N)(=O)=O)cc3)o2)S1 the results were G9a block 7.1µM* and BAZ2B inh inconclusive.
Screening CCN(CC)CCCN=C1N[C@@H](c2cccc(C(F)(F)F)c2)C(C(=O)OC)=C(C)N1CC returned HP1b binding inh 25%, PLK1 PBD block -1%, 12-LOX inh inconclusive and JMJD2A Tudor 25µM*.
`COCc1nn2c3c(cnc2c1-c1cccc(Cl)c1)C(=O)CC(c1ccc(OC)c(OC)c1)C3` (stereo not given) gave 12-LOX inh -19%.
`Cc1ccc(S(=O)(=O)Nc2ccc(Nc3ccccc3)cc2)cc1` gave BAZ2B inh inconclusive, HP1b binding inh -14%, PLK1 PBD block 7%, 12-LOX inh 18µM* and JMJD2A Tudor inconclusive.
Cn1c(C(=O)Nc2ccc(Cl)cc2)cc2cc(Cl)ccc21 was read as G9a block 45%, BAZ2B inh -9%, HP1b binding inh 57%, PLK1 PBD block 1%, 12-LOX inh 18µM* and JMJD2A Tudor -20%.
`Oc1ccc(C2CNCc3sccc32)cc1O` (stereo not given) gave G9a block 3µM*, BAZ2B inh 15%, HP1b binding inh inconclusive, PLK1 PBD block -10%, 12-LOX inh inconclusive and JMJD2A Tudor 50µM*.
For N#C/C(=C/c1ccccc1OCc1ccc(F)cc1)c1ccc(C(=O)O)cc1 the results were G9a block inconclusive, BAZ2B inh inconclusive, HP1b binding inh 28%, PLK1 PBD block inconclusive, 12-LOX inh inconclusive and JMJD2A Tudor -15%.
C[C@](N)(Cc1ccc(O)c(O)c1)C(=O)O was read as G9a block 0.45µM*!, BAZ2B inh 16µM*, HP1b binding inh inconclusive, PLK1 PBD block -11%, 12-LOX inh inconclusive and JMJD2A Tudor 20µM*.
Screening COc1ccc(C)cc1S(=O)(=O)N1CCC2(CC1)OCCN2S(=O)(=O)c1ccccc1 returned G9a block -3%[59 µM], BAZ2B inh 9%, HP1b binding inh 23%, PLK1 PBD block -9%, 12-LOX inh 0% and JMJD2A Tudor 2%.
`COc1ccc(C)cc1N(C(=O)c1ccccc1)c1nc2ccccc2s1` gave G9a block -12%[59 µM], BAZ2B inh 5%, HP1b binding inh 36%, PLK1 PBD block -4%, 12-LOX inh -4% and JMJD2A Tudor 0%.
`CCCN1C(=O)Cc2cc(C(=O)O)ccc21` gave 12-LOX inh 10%.
For Cn1c(N)c(C(=O)COC(=O)Cc2cccs2)c(=O)n(C)c1=O the results were HP1b binding inh 16%, PLK1 PBD block 5%, 12-LOX inh -3% and JMJD2A Tudor -10%.
Screening Cc1cccc(/C=N/NC(=O)c2cc3c(s2)-c2ccccc2CC3)c1 returned G9a block 6%[59 µM], BAZ2B inh 59%, HP1b binding inh 10%, PLK1 PBD block 21µM*, 12-LOX inh 4% and JMJD2A Tudor -5%[11.4 µM].
For C#CCOCCOCCOCCNc1nc(N2CCN(C(=O)Cn3cc(CCCCN)nn3)CC2)nc(N2CCN(C(=O)Cn3cc(CC(C)O)nn3)CC2)n1 (stereo not given) the results were G9a block 50µM*, BAZ2B inh inconclusive, HP1b binding inh 85%, PLK1 PBD block -6%, 12-LOX inh inconclusive and JMJD2A Tudor -11%.
`CSc1nc(N2CCN(CCO)CC2)c2sc3nc(-c4ccco4)c4c(c3c2n1)CCC4` gave G9a block -14%[59 µM].
For O=C(Nc1cc(C(F)(F)F)ccc1N1CCOCC1)c1cccnc1Cl the results were G9a block 20%[59 µM], BAZ2B inh -6%, HP1b binding inh 36%, PLK1 PBD block -5%, 12-LOX inh 403% and JMJD2A Tudor -8%.
CCCC(=O)Nc1ccc2c(c1)nc(CN1CCN(C(=O)OCC)CC1)n2C was read as G9a block 18%, BAZ2B inh 5%, HP1b binding inh 11%, PLK1 PBD block -6%, 12-LOX inh 0% and JMJD2A Tudor inconclusive.
For Cc1cc(C)c2c(CC(=O)Nc3ccc(S(=O)(=O)Nc4nc(C)cc(C)n4)cc3)coc2c1 the results were G9a block 14µM*, BAZ2B inh -32%, HP1b binding inh 20%, 12-LOX inh -15% and JMJD2A Tudor -35%.
Screening CCCC(=O)N(c1ccc2oc(C)c(C(C)=O)c2c1)S(=O)(=O)c1ccc(C)c([N+](=O)[O-])c1 returned G9a block -7%[59 µM], BAZ2B inh 5%, HP1b binding inh 34%, PLK1 PBD block -2%, 12-LOX inh -10% and JMJD2A Tudor -13%.

High-throughput results from PubChem BioAssay.
